MEP2 TOR yeast = modulators of TOR pathway MEP2-GFP in S. cerevisiae. S. cerevisiae MEP2-GFP strain, flow cytometry GFP, 3 h; 100% = DMSO control level. GFP response vs DMSO, % at 10 µM. 330,000 tested, 0.51% active;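 active = GFP response versus DMSO above a set limit, roughly screen mean plus 3 SD, cut at about 180% in these data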;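 note: median GFP fluorescence of the barcode-gated MEP2-GFP cells per well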
LAP4-GFP MLPCN = modulators of TOR pathway LAP4-GFP in S. cerevisiae; S. cerevisiae LAP4-GFP multiplex, flow cytometry GFP, 3 h; median GFP as percent of DMSO wells; GFP response vs DMSO, % at 10 µM; 320,000 tested, 0.34% active; AID 2023;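 active = GFP response vs DMSO above a set limit, about the screen mean plus 3 SD, cut at about 150% in these data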
RPL19A TOR yeast = alters RPL19A-GFP fluorescence in TOR pathway yeast screen; S. cerevisiae RPL19A-GFP strain, flow cytometry, 3 h; hits give low values; percent response vs DMSO, % at 10 µM; 330,000 tested, 0.3% active;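 active = percent response vs DMSO below 50%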;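 note: median channel GFP fluorescence of the barcoded RPL19A-GFP strain; ratio of sample median GFP to plate DMSO average so 100% = DMSO; lower means less RPL19A-GFP as with rapamycin TOR inhibition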
AGP1 TOR yeast = modulators of TOR pathway AGP1-GFP in S. cerevisiae; S. cerevisiae AGP1-GFP multiplex flow cytometry, 3 h; GFP as percent of DMSO wells; GFP response vs DMSO, % at 10 µM; 320,000 tested, 0.02% active; AID 2066;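 active = GFP response relative to DMSO above a set limit, near screen average plus 3 SD, cut at about 150% in these data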;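 note: median GFP channel fluorescence of the gated AGP1 strain per well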
CIT2-GFP yeast = alters CIT2-GFP fluorescence in TOR pathway yeast screen. AID 2029. GFP response vs DMSO, % at 10 µM. 320,000 tested, 0.065% active. S. cerevisiae CIT2-GFP strain, flow cytometry, 3 h; 100 means same as DMSO wells;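 active = GFP response relative to DMSO above a set limit, near the screen mean plus 3 SD, cut at about 150% in these data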;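 note: ratio of well median GFP fluorescence to mean of DMSO wells on the plate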
VLA-4 inh = inhibition in a human VLA-4 binding assay; VLA-4 expressing cells, ligand binding flow cytometry; inhibition, % (about 7 µM as worked out from the volumes in the protocol); AID 2557; 330,000 tested, 0.2% active; P13612; in the data active = inhibition above about 50%
Target sequence (P13612 whole entry, looked up): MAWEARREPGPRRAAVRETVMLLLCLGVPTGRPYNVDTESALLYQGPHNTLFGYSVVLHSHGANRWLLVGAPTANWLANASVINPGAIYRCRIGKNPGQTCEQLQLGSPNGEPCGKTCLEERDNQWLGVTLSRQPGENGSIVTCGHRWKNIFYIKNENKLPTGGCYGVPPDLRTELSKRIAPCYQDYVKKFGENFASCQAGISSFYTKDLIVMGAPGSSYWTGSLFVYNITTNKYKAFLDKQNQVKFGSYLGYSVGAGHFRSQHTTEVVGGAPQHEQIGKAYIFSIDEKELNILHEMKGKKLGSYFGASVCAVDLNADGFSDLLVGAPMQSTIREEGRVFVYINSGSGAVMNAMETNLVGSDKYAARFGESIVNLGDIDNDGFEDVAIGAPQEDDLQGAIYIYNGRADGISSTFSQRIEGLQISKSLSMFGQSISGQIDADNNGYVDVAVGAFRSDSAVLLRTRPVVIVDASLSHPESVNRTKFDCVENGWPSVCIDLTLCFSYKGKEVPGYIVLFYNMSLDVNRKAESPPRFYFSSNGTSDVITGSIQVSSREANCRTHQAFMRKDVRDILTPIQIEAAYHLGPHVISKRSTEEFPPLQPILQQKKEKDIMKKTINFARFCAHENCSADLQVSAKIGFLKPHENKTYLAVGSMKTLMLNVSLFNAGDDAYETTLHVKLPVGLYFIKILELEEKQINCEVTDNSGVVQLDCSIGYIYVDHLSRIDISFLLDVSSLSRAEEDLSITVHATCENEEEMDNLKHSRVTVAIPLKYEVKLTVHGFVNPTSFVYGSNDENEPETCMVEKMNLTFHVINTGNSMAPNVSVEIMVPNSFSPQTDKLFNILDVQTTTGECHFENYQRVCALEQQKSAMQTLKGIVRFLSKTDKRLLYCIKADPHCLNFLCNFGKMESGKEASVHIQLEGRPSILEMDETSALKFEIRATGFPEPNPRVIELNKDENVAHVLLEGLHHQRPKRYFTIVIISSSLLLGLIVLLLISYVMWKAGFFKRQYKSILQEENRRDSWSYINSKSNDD
LAP4 cherry2 = reconfirmed LAP4-GFP TOR pathway modulator in yeast; shares compounds with LAP4-GFP MLPCN; S. cerevisiae LAP4-GFP strain, flow cytometry GFP, 3 h; 590 tested, 20% active; GFP response vs DMSO, % at 10 µM;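 active = GFP signal as percent of the solvent control above about 150%, meaning raised reporter expression, limit read from the data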;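 note: ratio of well median GFP fluorescence to plate DMSO mean so 100% = DMSO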
MEP2 cherry2 = second confirmation of modulators of TOR reporter MEP2-GFP in yeast | shares compounds with LAP4-GFP MLPCN | S. cerevisiae MEP2-GFP strain, flow cytometry GFP, 3 h | GFP response vs DMSO, % at 10 µM | 590 tested, 10% active | AID 2622;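 active = GFP signal above 150% of the solvent control wells, that is a rise of more than half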;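 note: median channel GFP fluorescence of all gated yeast cells per well; ratio of median GFP to plate DMSO average so 100% = DMSO level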
RPL19A GFP CP2 = second confirmation of modulators of TOR reporter RPL19A-GFP in yeast. shares compounds with LAP4-GFP MLPCN. S. cerevisiae RPL19A-GFP strain, flow cytometry GFP, 3 h; hits give low values; 100% means same as DMSO wells. GFP response vs DMSO, % at 10 µM. 590 tested, 3% active. AID 2623;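 active = under 65% GFP response relative to DMSO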;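 note: median GFP channel fluorescence per well over the all cells gate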
CIT2 GFP CP2 = second confirmation of modulators of TOR reporter CIT2-GFP in yeast; shares compounds with LAP4-GFP MLPCN; 590 tested, 8% active; S. cerevisiae CIT2-GFP strain, flow cytometry GFP, 3 h; DMSO control wells read 100%; GFP response vs DMSO, % at 10 µM;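 active = GFP response vs DMSO above about 150%, limit read from the data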;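 note: median green fluorescence per well over all gated yeast cells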
AGP1 GFP CP2 = reconfirmed modulator of AGP1-GFP TOR reporter in yeast | shares compounds with LAP4-GFP MLPCN | S. cerevisiae AGP1-GFP strain, flow cytometry GFP, 3 h | percent response vs DMSO, % at 10 µM | 590 tested, under 10 active | AID 2643;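 active = over 150 percent of DMSO response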;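 note: median GFP channel fluorescence over all cells without mother daughter split; sample median GFP divided by mean DMSO control so 100% equals DMSO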
Yeast autofluor = counter-screen for compound autofluorescence in yeast s288c cells | shares compounds with LAP4-GFP MLPCN | S. cerevisiae s288c, 520 nm autofluorescence, flow cytometry, 3 h; hits give high values; zero means same as solvent-only cells | fluorescence change (kMESF span) at 33 µM | 610 tested, under 10 active;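 active = fluorescence span over the dose series, or activity score, above about 33, limit read from the data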
s288c autofl DR = counter-screen for autofluorescence of TOR hits in yeast s288c. S. cerevisiae s288c parental, compound autofluorescence, flow cytometry, 3 h. shares compounds with LAP4-GFP MLPCN. AID 488829. 110 tested, under 10 active. fluorescence change (span) at 33 µM;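 active = fluorescence change span, or the activity score built from it, above 25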
TORC1 bypass = stops wildtype yeast growth while TORC1 bypass cells still grow; shares compounds with LAP4-GFP MLPCN; S. cerevisiae BY4741 spot growth rating, 48-72 h; hits give low values; 120 tested, under 10 active; AID 504456; growth rating (0-3) at 30 µM;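 active = growth rating at most 1 for wild type yeast while the TORC1 bypass strain still grows fully, rated 3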
An asterisk follows results filed as active; . = no result shown. Compounds with a hit are over-represented: about 1.1% of the library has one in this group of screens.

SMILES	MEP2 TOR yeast	LAP4-GFP MLPCN	RPL19A TOR yeast	AGP1 TOR yeast	CIT2-GFP yeast	VLA-4 inh	LAP4 cherry2	MEP2 cherry2	RPL19A GFP CP2	CIT2 GFP CP2	AGP1 GFP CP2	others
O=[N+]([O-])c1c(NC2CCCCC2)nc(NCc2ccccc2)nc1N1CCOCC1	.	.	.	.	.	.	.	.	.	.	.	TORC1 bypass=3
CC(C)(C)c1ccc(NC(=O)COC(=O)c2ccc([N+](=O)[O-])s2)cc1	168.0	211.2*	69.7	46.4	95.3	8.0	226.0*	223.0*	85.7	131.2	79.8	Yeast autofluor=4.51;s288c autofl DR=1.39;TORC1 bypass=0
N#C/C(=C\c1c(Oc2ccccc2Cl)nc2ccccn2c1=O)C(=O)NC1CCS(=O)(=O)C1 (configuration not stated)	103.7	95.9	98.5	82.5	97.7	5.4	.	.	.	.	.
Cc1[nH]n(-c2ncc(-c3ccccc3)s2)c(=O)c1C(c1ccc(Cl)cc1)C(C#N)C#N (configuration not stated)	86.1	154.9*	90.2	93.4	88.3	6.7	.	.	.	.	.	Yeast autofluor=0
Cc1ccccc1-c1cc(C(=O)NCC2CC2)nn1CC1CC(c2cccc([N+](=O)[O-])c2)=NO1 (configuration not stated)	92.7	106.6	97.3	101.0	103.9	0.4	.	.	.	.	.
Cc1cccc(/C=N/n2c(C)nc3ccccc3c2=O)c1	88.6	95.6	96.9	95.1	90.8	8.9	.	.	.	.	.
Cc1cccc(N=C2NC(=O)/C(=C/C=C/c3ccco3)S2)c1C	100.4	162.0*	96.3	90.8	111.9	-0.9	190.4*	122.3	112.2	118.2	97.8	Yeast autofluor=3.41
Cc1ccc([C@H]2C(C(=O)O)=C[C@@H](C(C)(C)C)N2S(=O)(=O)c2ccc(C)cc2)cc1	87.2	102.2	91.2	89.9	88.3	-12.5	.	.	.	.	.
CC1=NNC(=O)/C1=C\c1cn(-c2ccccc2)nc1-c1ccccc1	84.2	197.6*	55.2	81.1	.	26.7	.	.	.	.	.	Yeast autofluor=2.44
O=C(CN1CCc2cc3c(cc2C1)OCCCO3)Nc1c(F)cccc1F	103.2	101.3	102.0	104.6	103.8	4.0	.	.	.	.	.
Cc1ccc(CNC(=O)Cn2ccc3cc(S(=O)(=O)N4CCCC4)ccc32)o1	103.5	90.6	96.0	93.5	96.0	5.8	.	.	.	.	.
O=C1C=CC(=O)N1N(c1ccccc1)c1ccccc1	84.3	121.7	100.2	72.2	73.8	-13.3	.	.	.	.	.	Yeast autofluor=1.02
CCOc1ccc(NC(=O)c2cc(=O)[nH]c3ccccc23)cc1	106.3	93.7	103.1	98.1	105.1	-0.2	.	.	.	.	.
O=S(=O)(c1cnc(Cl)c(Cl)c1)N1CCN(c2ncccn2)CC1	100.0	97.0	96.8	103.1	102.2	5.5	.	.	.	.	.
